Experimental data from PubChem BioAssay AID1159580 (chemical genetic matrix, 2015).
Among all 5,500 compounds or so, about 2,000 (36%) were called active. Inconclusive results (about 18%) are left out. Cut-off read from the data, not from the text of the source: active = normalized growth mostly below about 0.91 (no sharp cut-off); inconclusive = no clear call, values can overlap the other calls; inactive = mostly above about 0.92. The list shows a part of the results.

Assay: chemical genetic growth profiling, strain panel (AID 1159580);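 note: tested at 20 µM; growth read once vehicle control cultures reached saturation at 30 °C; 1 = growth at the plate median or of vehicle wells; lower values mean less growth of the strain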
Settings: S. cerevisiae deletion strains, growth OD

Measured: normalized growth

CN(C)S(=O)(=O)c1ccc2c(c1)/C(=C/c1cc3c([nH]1)CCCC3)C(=O)N2
inactive: locus YAL040C, strain CLN3, stronger effect = lower value 1.07 | locus YCL061C, strain MRC1 (second series), stronger effect = lower value 0.995 | locus YDR363W, strain ESC2, stronger effect = lower value 0.983 | locus YER002W, strain NOP16, stronger effect = lower value 0.983 | locus YGR229C, strain SMI1, stronger effect = lower value 0.972 | locus YJR075W, strain HOC1, stronger effect = lower value 1.01 | locus YMR307W, strain GAS1, stronger effect = lower value 0.996 | locus YNL128W, strain TEP1, stronger effect = lower value 0.982 | locus YNL153C, strain GIM3, stronger effect = lower value 0.977 | locus YNL175C, strain NOP13, stronger effect = lower value 0.976 | locus YNL197C, strain WHI3, stronger effect = lower value 0.995 | locus YNL224C, strain SQS1, stronger effect = lower value 0.983 | locus YNL322C, strain KRE1, stronger effect = lower value 0.983 | locus YOR083W, strain WHI5 (second series), stronger effect = lower value 1 | locus YPL055C, strain LGE1, stronger effect = lower value 0.985
